Compounds without any hit were thinned out: in the full panel of roughly 83,000, 20% have a hit.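 The endpoint reported here, percent growth, reads 100 for growth as untreated, 0 for no net growth and -100 for all cells dead.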 Unmarked numbers belong to inactive results. Activity calls are given as the source filed them.
Each molecule was assayed on HS 578T breast (assay: NCI-60 one-dose screen, 48 h (100 = growth as untreated, 0 = no growth, -100 = all killed)). Settings: 10 µM.
Method: Growth inhibition of the HS 578T human tumor cell line is measured as a screen for anti-cancer activity. Cells are grown in 96 well plates and exposed to the test compound for 48 hours. Compounds are tested at a single concentration, which is 10^-5 M for most compounds. The reported endpoint is percent growth (GI% or GIPRCNT), where numbers from 0 - 100% represent growth inhibition, and numbers from -100% - 0 represent cell death. For example, a value of 40 represents 60% growth inhibition. A value of 0 means no net growth occurred over the course of the experiment. A value of -40 indicates 40% of cells at the beginning of the experiment died by the end of the experiment. A value of -100 means all cells are dead at the end of the experiment.
NCI-60 Human Tumor Cell Lines Screen was performed using the standard one-dose NCI protocol, which is described in more detail at https://dtp.cancer.gov/discovery_development/nci-60/default.htm.
Compounds with GIPRCNT values below 10 were considered active. Activity score was based on GIPRCNT using the following formula: […]
Score is 0 for GIPRCNT values of 100 or above, 50 for GIPRCNT values of 0, and 100 for GIPRCNT values of -100.
COC(=O)C(Cc1ccc(O)c(O)c1)NC(=O)C(CSC/C=C(\C)CCCC(C)CCCC(C)CCCC(C)C)NC(C)=O (stereo not given) was tested, and the growth was 25.5%. In the case of O=C(CSc1nnc(-c2ccc3nc(-c4ccc(Cl)cc4)[nH]c3c2)o1)Nc1ccc(Br)cc1, the growth is reported as -16.5% (active). CN1CCN(c2ccc(Nc3nc(NCCCNC(=O)c4ccc(F)cc4)c4sccc4n3)cc2)CC1 was tested, and the growth was 84.1%. With O=C(CSc1nnc(-c2ccc3nc(-c4ccccc4)[nH]c3c2)o1)Nc1ccc(Cl)cc1 the growth was 16.7%. O=C1NC(=NC23CC4CC(CC(C4)C2)C3)N/C1=C\c1ccc2ncsc2c1 was tested, and the growth was -0.802% (active). For COc1ccccc1[C@H]1C(C(=O)c2ccc(Cl)cc2)C2(N[C@@H]1c1ccccc1)C(=O)Nc1ccc(Cl)cc12 (stereo not given in full), the growth was -2.19% (active). CN(C)c1ccc(/C=C/c2nc3ccccc3c(=O)n2CC(=O)Nc2ccccc2)cc1 gave a growth of 44.7%. With CN1CCN(Cc2ccc(NC(=O)c3cncc(C#Cc4cnc5ccc(N[C@H]6CCOC6)nn45)c3)cc2C(F)(F)F)CC1 the growth was -42.7% (active). NS(=O)(=O)c1ccc(NC(=O)CSc2ccc(-c3ccc(Cl)cc3)nn2)c(Br)c1 was tested, and the growth was 4.72% (active). For N#Cc1ccc(NC(=O)CSc2ccc(-c3ccc(Br)cc3)nn2)cc1, the growth was 72.9%. With CCN1CCN(c2ccc(NC(=O)Nc3ccc(-c4cc(C(=O)NC)c5ncccc5n4)cc3)cc2C(F)(F)F)CC1 the growth was -51.5% (active). Oc1ccc(/C=C2\CCCc3cc4ccc(O)cc4[o+]c32)c(O)c1 was tested, and the growth was 52.3%. In the case of O=C(Nc1ccc(OCC(=O)c2ccccc2)cc1)Nc1ccc(Cl)c(C(F)(F)F)c1, the growth is reported as 9.19% (active). CCOc1ccc(/C=N/NC(=O)Cn2nc(Cc3ccccc3)c3onc(C)c3c2=O)cc1 was tested, and the growth was -12.7% (active). O=C(c1ccc(-n2c(=O)[nH]c3ccccc3c2=O)cc1)N1CCOCC1 was tested, and the growth was 101%. Cc1nc(Nc2nc(C)c3ccc(OCCN4CCOCC4)cc3n2)[nH]c(=O)c1C was tested, and the growth was 11.9%. COc1ccc(C2N(c3ccc(Br)cc3)N=C(C(C)=O)N2[C@H]2[C@H](OC(C)=O)O[C@H](COC(C)=O)[C@@H](OC(C)=O)[C@@H]2OC(C)=O)cc1 (stereo not given in full) gave a growth of 63.3%. Work on COc1cc(NC(=O)CSc2nnc(-c3ccc4nc(-c5ccc(Cl)cc5)[nH]c4c3)o2)cc(OC)c1OC yielded a growth of 50.6%. Molecule COc1ccccc1[C@H]1C(C(=O)c2ccc(O)cc2)C2(N[C@@H]1c1ccccc1)C(=O)Nc1ccc(Br)cc12 (stereo not given in full) has a growth of 36.3%. For O=C1Nc2ccc(Cl)cc2/C1=C/c1cccc(OCc2ccccn2)c1, the growth was -1.17% (active). For Cc1ccc(F)cc1N/C=c1\s/c(=C(\C#N)C(=O)Nc2ccccc2)n(-c2ccccc2)c1=O, the growth was 37%. In the case of COc1ccc2[nH]c(=O)c(CSc3cccc(N)c3)cc2c1, the growth is reported as 95%. For N#C/C(=C\c1ccc(N(c2ccccc2)c2ccccc2)cc1)C(N)=O, the growth was 99.2%. Cc1ccc(/C(N)=N/c2sc(-c3ccccc3)nc2-c2ccccc2)cc1 gave a growth of 95%. In the case of COc1cnc2c(c1)C(=O)c1c-2n(CCCNC(C)C)c(=O)c2cc(OC)c(OC)cc12, the growth is reported as 103%. In the case of COc1ccc(CCN2C(=O)/C(=C/c3csc(C#N)n3)SC2=S)cc1, the growth is reported as 16.9%. For C=C[C@H]1[C@H](O[C@@H]2OC(CO)[C@@H](O)[C@H](O)C2OC(=O)c2c(O)cc(O)cc2-c2cccc(O)c2)OC=C2C(=O)OCC[C@H]21 (stereo not given in full), the growth was 99.7%. COc1cccc(/C=C2\N=C(C)N(CCc3ccc(S(N)(=O)=O)cc3)C2=O)c1 gave a growth of 98.6%. Molecule C=C[C@@]12CN3CC[C@]1(O)[C@@](C(=O)OC)(CO2)c1[nH]c2ccccc2c1C3 has a growth of 80.5%. Work on O=C(CSc1nnc(-c2c[nH]c3ccccc23)n1-c1ccccc1)c1ccc(Br)cc1 yielded a growth of 52.3%. Work on C[C@H]1[C@H](C)CC[C@]2(COC(=O)CCC(=O)NCC#CCN3CCNCC3)CC[C@]3(C)C(=CC[C@@H]4[C@@]5(C)CCCNC(C)(C)[C@@H]5CC[C@]43C)[C@H]12 yielded a growth of 60.8%. COc1cccc(-c2ccnc(/N=C(\N)Nc3ccc(S(=O)(=O)Nc4nc(C)cc(C)n4)cc3)n2)c1 was tested, and the growth was 86.4%. For O=c1[nH][nH]c(Nc2ccccc2)c1N=Nc1ccc(F)cc1, the growth was 65.2%. COc1ccc(-c2cc(-c3cc(C(=O)c4ccccc4)n4ccc(C)cc34)nc(N)c2C#N)cc1 was tested, and the growth was 8.95% (active). CC(C)(C)Nc1nc2cc(Cl)c(Cl)cc2nc1S(C)(=O)=O gave a growth of 56.8%. Brc1ccc(N/N=C/c2c[nH]c3ccccc23)nc1 was tested, and the growth was 51.7%. In the case of CN1CCN(Cc2ccc(C(=O)Nc3cccc(Nc4ccc5cc(O)ccc5n4)c3)cc2C(F)(F)F)CC1, the growth is reported as -2.79% (active). Molecule C=C1CCC2C3(C)COC(c4c(F)cccc4F)OC3CCC2(C)C1C/C=C1/C(=O)OCC1O (stereo not given) has a growth of 17.5%. In the case of CC1=C2C(=C[C@@](C)(COCOCCCl)[C@@H]2O)C(=O)[C@](C)(O)C12CC2, the growth is reported as -15.8% (active). Work on CN1C(=O)N(C)C2SC(N/N=C/c3ccc(F)cc3)=NC21 (stereo not given) yielded a growth of 33.5%.
